{"source": "PubChem BioAssay (NCATS)", "note": "Records with an inconclusive call do not appear. Values without a mark were called inactive. The source made the active and inactive calls. The call rests on the fitted dose curve; in most records, active means well fitted cell-killing curve with a large enough effect; inconclusive means small, poorly fitted or top-dose-only effect, or effect the other way; inactive means flat fitted curve, though single readings scatter. On the % scale 0 is the no-effect control and ±100 the full control effect; potency means the concentration at half of the fitted maximal effect.", "data": [{"system": "Tov112D", "assay": "Primary qHTS to identify gynecologic anti-cancer compounds using libraries of approved drugs and bioactive compounds (AID 1345084); further: nearly all actives have a fitted effect of over 55% in size", "conditions": "Gynecologic cancer cell panel viability, ATPlite luminescence, 48 h; series mostly up to 57.5 µM; activity change, negative = cytotoxicity: at the top concentration", "outline": "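Luminescence from the ATPlite ATP-monitoring reagent indicates viable cell number; lower signal means cytotoxicity. Cells received compound 16 h after seeding and were exposed for 48 h across five concentrations.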", "values": [{"smiles": "CC(C)(C)c1cc(C(=O)O)c(NC(=O)Nc2ccc3[nH]ncc3c2)s1", "activity change, negative = cytotoxicity": "10.3%"}, {"smiles": "COc1cc2nc(-c3ccc(N4CCN(C)CC4)cc3)nc(NCCN3CCOCC3)c2cc1OC", "activity change, negative = cytotoxicity": "-0.18%"}, {"smiles": "COc1ccc(Cc2ccc(NC(N)=O)cc2)cc1-c1cccc(Cl)c1", "activity change, negative = cytotoxicity": "7.41%"}, {"smiles": "NC(=O)c1cccc2[nH]c(-c3ccc([C@H]4CCCN4)cc3F)nc12", "Potency": "12.6 µM (active)"}, {"smiles": "NC(=O)c1cccc(-c2cc(Nc3ccc(OC(F)(F)F)cc3)ncn2)c1", "activity change, negative = cytotoxicity": "9.09%"}, {"smiles": "CCn1c(C(=O)N(C2CC2)C2CC2)cc2c3c(ncn3C)c(Nc3cc(C)n(C)n3)nc21", "activity change, negative = cytotoxicity": "-5.2%"}, {"smiles": "CO[C@H]1C=CO[C@@]2(C)Oc3c(C)c(O)c4c(O)c(c5c(c4c3C2=O)NC2(CCN(CC(C)C)CC2)N=5)=NC(=O)C(C)=CC=C[C@H](C)[C@H](O)[C@@H](C)[C@@H](O)[C@@H](C)[C@H](OC(C)=O)[C@H]1C", "activity change, negative = cytotoxicity": "-7.64%"}, {"smiles": "CC1(C)CCC(CN2CCN(c3ccc(C(=O)NS(=O)(=O)c4ccc(NCC5CCOCC5)c([N+](=O)[O-])c4)c(Oc4cnc5[nH]ccc5c4)c3)CC2)=C(c2ccc(Cl)cc2)C1", "activity change, negative = cytotoxicity": "-1.54% [at 25.3 µM]"}, {"smiles": "Cc1ccccc1C(C(=O)NC1CCCCC1)N(C(=O)Cn1ccnc1C)c1cccc(F)c1", "note": "(stereo not drawn)", "activity change, negative = cytotoxicity": "-2.86%"}, {"smiles": "CC(C)(C)NC(=O)Nc1cccc(Nc2ncc(F)c(NC(C)(C)CO)n2)c1", "activity change, negative = cytotoxicity": "-23.6%"}, {"smiles": "CC(C)[C@H](CO)Nc1nc(Nc2ccc(C(=O)O)c(Cl)c2)c2ncn(C(C)C)c2n1", "activity change, negative = cytotoxicity": "10.2% [at 25.3 µM]"}, {"smiles": "O=c1cc(CN2CCOCC2)occ1OCCCCCSc1ccnc2cc(C(F)(F)F)ccc12", "activity change, negative = cytotoxicity": "-28.3%"}, {"smiles": "CC(C)C(=O)Oc1ccc(CO)cc1[C@H](CCN(C(C)C)C(C)C)c1ccccc1", "activity change, negative = cytotoxicity": "9.53%"}]}]}
